Screening data (PubChem)
FXN GAA850 act – FXN promoter activators, primary screen, cell-based, luciferase luminescence, HEK293 lucGAA850; HEK293 lucGAA850 FXN promoter luciferase reporter, 24 h; percent of 10 µM SAHA response; activation, % at 6 µM; 360,000 tested, 0.56% active;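 active means activation above the average of all compounds screened plus 3 SD, cutoff fixed separately per campaign, cut at about 7.5% in these data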
FAS-TE inh – FAS thioesterase domain inhibitors, primary screen, biochemical, fluorescence intensity, uHTS; Fatty acid synthase (Homo sapiens), P49327; recombinant FAS-TE, OMFH fluorogenic substrate, fluorescence endpoint; 360,000 tested, 0.67% active; inhibition, % at 15 µM;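 active means compounds whose normalised, plate-corrected inhibition of enzyme fluorescence in the single-dose primary screen is 50% or more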
SMARCA2 activ – SMARCA2 (BRM) function activators, primary screen, cell-based, luminescence, high throughput. 370,000 tested, 1% active. MG213 cells, MMTV-luciferase reporter, dexamethasone, overnight. AID 652017, 2013. activation, % at 9.1 µM; in the data active means activation above about 7.8%
proKLK7 act – proKLK7 zymogen activators, primary screen, biochemical, fluorescence intensity. purified proKLK7, EDANS-DABCYL substrate fluorescence; 100% is mature enzyme control, 0% vehicle. 370,000 tested, 0.9% active. AID 652039, 2013. Kallikrein-7 (Homo sapiens), P49862. activation, % at 7 µM;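 active means activation above the mean of all tested compounds plus 3 SD, computed per campaign excluding outliers beyond control limits, cut at about 13% in these data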
Target sequence (P49862 whole entry, looked up): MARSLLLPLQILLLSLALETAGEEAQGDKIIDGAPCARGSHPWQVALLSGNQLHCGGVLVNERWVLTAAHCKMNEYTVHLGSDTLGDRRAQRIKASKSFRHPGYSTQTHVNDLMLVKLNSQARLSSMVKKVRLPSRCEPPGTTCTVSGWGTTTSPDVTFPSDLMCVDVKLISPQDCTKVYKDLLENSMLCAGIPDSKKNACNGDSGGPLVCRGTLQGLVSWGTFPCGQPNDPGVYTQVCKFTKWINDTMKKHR
KLK7 act conf – proKLK7 zymogen activators, confirmation, biochemical, fluorescence intensity, triplicate; activation, % at 7 µM; shares compounds with proKLK7 act; 3,200 tested, 68% active; purified proKLK7, EDANS-DABCYL substrate fluorescence; scaled: vehicle 0, mature enzyme 100;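 active means activation, as change over the incubation, above the mean of all tested compounds plus 3 SD, cut at about 13% in these data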
EDANS interfere – EDANS-DABCYL substrate optical interference, artefact control for kallikrein-7 zymogen activator project, biochemical, fluorescence intensity, high throughput; activation, % at 7 µM; 3,200 tested, 80% active; shares compounds with proKLK7 act; no enzyme, 4 h; solvent 0%, active enzyme control 100%;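 active means activation above the all-compound mean plus 3 SD, ignoring values outside control-based bounds, cut at about 4.8% in these data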;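 further: value is the 4 h activation minus the activation read at time zero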
EDANS interf – optically interferes with EDANS-DABCYL fluorescence, kallikrein-7 activator counter-screen; 250 tested, 20% active; AID 720493; EDANS-DABCYL peptide fluorescence interference, no enzyme; shares compounds with proKLK7 act; EC50, µM;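 active means compounds that raise the fluorescence signal in this interference counterscreen, with EC50 at or below 10 µM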;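 further: intact quenched peptide substrate alone read at 355 nm excitation and 520 nm emission; signal is fluorescence gain from T0 to T4 after four hours at room temperature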
Of the large screens only hits and unclear results are named; the others gave an inactive call (follow-up assays come after a bar, where shown). Rows were chosen to be rich in hits. Some 2.9% of all compounds tested hit in one or more screens of this group.

CC(C)c1ccc(/C=C2\C(=O)N(CCN3CCOCC3)C(=S)N2C)cc1	none
COc1ccc(S(=O)(=O)N(Cc2ccccc2)Cc2nc(-c3ccccc3)no2)cc1	none
Cn1c(C(=O)NCC2CCCO2)cc2c(=O)n3ccccc3nc21 (centres undefined)	proKLK7 act 59.4 | KLK7 act conf 67.6 | EDANS interfere 73.5
O=C(NCc1ccco1)c1cccc(-c2cncc3nccn23)c1	proKLK7 act 16 | KLK7 act conf 20 | EDANS interfere 19
CCOc1ccc2c(c1)sc1nc(C(=O)OC)cc(=O)n12	proKLK7 act 17 | KLK7 act conf 15 | EDANS interfere 16
COCCN(C(=O)c1ccc(-c2ccc(Cl)cc2)o1)c1c(N)n(Cc2ccccc2)c(=O)[nH]c1=O	proKLK7 act 39 | KLK7 act conf 29 | EDANS interfere 30
Cc1cccc(NC(=O)c2c(O)c3ccccc3[nH]c2=O)c1	none
Cc1c(-c2ccccc2)n(O)[n+]([O-])c1-c1ccccc1	none
COc1cc(NC(=O)c2ccc3c(c2)S(=O)(=O)N=C2CCCCCN23)cc(OC)c1	proKLK7 act 15 | KLK7 act conf inactive | EDANS interfere inactive
CSc1nc(N2CCOCC2)c2sccc2n1	none
COc1ccc(-c2cc(C(=O)NCCCN3CCCC3=O)c3ccccc3n2)cc1	proKLK7 act 34.6 | KLK7 act conf 29.1 | EDANS interfere 31.3
COC(=O)c1cc(=O)nc2sc3cc(OC)ccc3n12	proKLK7 act 29 | KLK7 act conf 22 | EDANS interfere 24
COc1ccccc1-c1coc2c(CN3CCCC(C)C3)c(O)ccc2c1=O (centres undefined)	proKLK7 act 40 | KLK7 act conf 65 | EDANS interfere 62
Cc1cc2ccccc2nc1-c1ccccc1F	none
CCOC(=O)COn1c(=O)c(=O)n(OC)c2ccccc21	none
CN(C)S(=O)(=O)c1ccc(C(=O)Nc2nc(-c3cccs3)cs2)cc1	proKLK7 act 47 | KLK7 act conf 27 | EDANS interfere 129
COCCN1C(=O)/C(=C2/C(=O)N(CC(=O)Nc3ccccc3Cl)c3ccccc32)SC1=S	none
CC(OC(=O)c1ccccc1NCCO)C(=O)NCC(=O)Nc1ccc(F)c(F)c1F (centres undefined)	proKLK7 act 25 | KLK7 act conf 83 | EDANS interfere 74
CC(=O)Nc1ccc(NC(=O)C(C)n2nc(C)c([N+](=O)[O-])c2C)cc1 (centres undefined)	none
CCN(CC)Cc1c(O)ccc2c(=O)c(Oc3ccccc3OC)coc12	proKLK7 act 15 | KLK7 act conf 44 | EDANS interfere 33 | EDANS interf 8.6
COc1ccc(OC)c(NC(=O)CC2(CC(=O)O)CCCC2)c1	none
CCn1c(=O)c2cc(C(=O)N3CCN(C)CC3)sc2c2ccccc21	proKLK7 act 27.6 | KLK7 act conf inactive | EDANS interfere 8.0
O=C(NC1CC1)c1cccc(-c2cncc3nccn23)c1	proKLK7 act 16 | KLK7 act conf inactive | EDANS interfere 11
Cc1ccc2nc(C)/c(=N\O)c(C)nc2c1	none
COCCn1c(=O)[nH]c(=O)c2c(C(F)(F)F)cc(-c3cccs3)nc21	proKLK7 act 31 | KLK7 act conf inactive | EDANS interfere inactive
Cc1nc(-c2coc3c(CN(C)C)c(O)ccc3c2=O)cs1	proKLK7 act 19 | KLK7 act conf 42 | EDANS interfere 42
Cc1cccn2c(=O)c3cc(C(=O)NCCc4ccccc4)c(=N)n(Cc4ccco4)c3nc12	none
CCOc1ccccc1NC(=S)NC(=O)c1ccco1	none
CC1Nc2nc(N(C)C)[nH]c(=O)c2NC1C (centres undefined)	proKLK7 act 19.3 | KLK7 act conf inactive | EDANS interfere 17.6
Cc1ccc(S(=O)(=O)NN2C(=O)c3ccccc3NC2c2ccco2)cc1 (centres undefined)	none
C[C@@]12C(=O)N(c3ccccc3)C(=O)N1[C@@H]1c3ccccc3OC[C@@H]1[C@H]2c1ccccc1	none
COCCN(CC(=O)Nc1cccc(C)c1)S(=O)(=O)c1ccc(S(=O)(=O)N2CCCC2)cc1	none
CCN(CC)Cc1c(O)c(Cl)cc2c3c(c(=O)oc12)CCCC3	proKLK7 act 49 | KLK7 act conf 66 | EDANS interfere 75
Cc1cc(C)n(S(=O)(=O)c2ccccc2)n1	none
CC(=O)Nc1ccc(NC(=O)/C=C/c2ccc3c(c2)OCO3)cc1	proKLK7 act 19 | KLK7 act conf inactive | EDANS interfere 22
O=C(NCCCN1CCCC1)c1ccc2c(c1)N(Cc1ccccc1)CCS2	proKLK7 act 51 | KLK7 act conf inactive | EDANS interfere inactive
COc1cccc(Nc2nc3cc(OC)ccc3cc2C#N)c1	proKLK7 act 29 | KLK7 act conf 56 | EDANS interfere 61
COc1ccc(-c2c(C)oc3c(CN4CCCCC4C)c(O)ccc3c2=O)cc1 (centres undefined)	proKLK7 act 41 | KLK7 act conf 50 | EDANS interfere 52
COc1ccc(NC(=O)c2cc(C)nc3ccccc23)cc1S(=O)(=O)Nc1ccccc1Cl	none
CCC(Oc1ccc2c(=O)c(-c3ccccc3OC)coc2c1)C(=O)OCc1ccccc1 (centres undefined)	none
CCCCCCNC(=O)c1cc(-c2ccco2)nc2ccccc12	proKLK7 act 20.3 | KLK7 act conf inactive | EDANS interfere inactive
O=C(Nc1ccc(N2CCOCC2)cc1)c1cccc(S(=O)(=O)N2CCCC2)c1	none
O=C1c2ccccc2NC(c2cccc(F)c2)N1Cc1ccco1 (centres undefined)	proKLK7 act 22 | KLK7 act conf inactive | EDANS interfere inactive
COc1cc2ccc(=O)oc2c(O)c1OCC=C(C)C	proKLK7 act 147.9 | KLK7 act conf 152.3 | EDANS interfere 151.1
CCNC(=O)N(C)[C@H]1C[C@H]2c3[nH]c4ccccc4c3CCN2C[C@H]1[C@H](C)O	proKLK7 act 17 (no result: FXN GAA850 act) | KLK7 act conf inactive | EDANS interfere inactive
Cc1n[nH]c(=S)n1/N=C/c1ccc(OCc2ccc(Cl)cc2)cc1	none
COc1ccc(C2=NS(=O)(=O)N(C)C(C(=O)NC3CCCCC3)=C2)cc1OC	proKLK7 act 13 | KLK7 act conf inactive | EDANS interfere inactive
CC(C)CCNC(=O)c1cc(-c2ccco2)nc2ccccc12	proKLK7 act 12.8 | KLK7 act conf inactive | EDANS interfere inactive
O=C(O)c1ccc(-c2nc(-c3ccccc3)c(-c3cccs3)[nH]2)cc1	none
COc1ccc(OC)c(C=Nc2ccccc2-c2nc3ccccc3[nH]2)c1	proKLK7 act 30.6 | KLK7 act conf inactive | EDANS interfere inactive
COc1ccc(C2/C=C\CN(S(=O)(=O)c3cccc4cccnc34)CC(=O)N2Cc2ccc(F)cc2)cc1 (centres undefined)	none
